# Data as given in PubChem BioAssay AID587 (National Center for Advancing Translational Sciences (NCATS), 2007).
# Hit rate of the full screen: of about 59,000 compounds, about 35 (0.06%) were called active. About 19% were inconclusive and are not listed. Rule as the data show it: active = max dye-equivalent concentration above about 10 nM; inconclusive = between about 1.1 nM and that limit; inactive = weaker than that. Many of the other results were omitted from the sample, so actives are more common in it than they were.
# Test: qHTS Assay for Spectroscopic Profiling in Texas Red Spectral Region
# Conditions: Compound fluorescence, Texas Red channel, 547/618 nm; hits give high values
# From the text: NIH Molecular Libraries Screening Centers Network [MLSCN] NIH Chemical Genomics Center [NCGC] […] Occasionally, the artifactual effect may originate from the compound#s own spectral or other biophysical properties which generally tend to track its assay concentration. Pre-screening/profiling the library with respect to the compounds# spectral properties should help one exclude false positives early on. While the most informative fluorescent profiling data set is obtained by performing a full excitation and emission scan of each well by using a monochromator-based plate reader, such an approach is practical only on a very limited scale as scanning each well requires long time. An alternative approach, applied here, is to perform plate reader scans using selected excitation and emission wavelength pairs to generate a multidimensional relational database that correlates compound concentration and the respective relative fluorescence intensity at a given wavelength set. A standard curve of Texas Red (TR) present on each plate as six-point concentration series, was used to compute a normalized fluorescence response, termed dye-equivalent concentration, for each compound at each concentration.
# NCGC Assay Protocol Summary: Buffer: 100 mM Tris buffer, pH 8.0 Dye standard plate: The wells in columns 1 through 4 of a Kalypsys polypropylene 1536-well compound plate were filled with standard solutions of fluorophore corresponding to the spectral region of interest. Solutions of TR were placed in the following wells: U1, V1: 3 mM, U2, V2: 300 uM, U3, V3: 30 uM, U4, V4: zero (DMSO), W1, X1: 3 uM, W2, X2: 900 nM, W3, X3: 300 nM, W4, X4: zero (DMSO). Assay Steps: Six uL of buffer were dispensed to 1536-well Greiner black plates. Compounds and dye standards (23 nL) were transferred via Kalypsys PinTool. The plates were incubated for 15 min at room temperature, and then read on ViewLux (Perkin-Elmer) High-throughput CCD imager using 547 nm and 618 nm excitation and emission filter set. Keywords: NIH Roadmap, MLSCN, MLI, MLSMR, qHTS, NCGC, Texas Red, Fluorescent Profiling.
row,SMILES,max dye-equivalent concentration
1,CCNc1ncc2ncc(=O)n(Cc3cccc(OC)c3)c2n1,inactive
2,CN1CCc2c(sc3c2c(NCc2ccco2)nc2nnnn23)C1,inactive
3,CCCS(=O)(=O)C(=C1Nc2ccccc2N1)S(=O)(=O)CCC,inactive
4,COc1ccc(Cl)cc1NC(=O)c1oc(C)nc1C,inactive
5,CN(c1ccc(C(=O)NCCC2=CCCCC2)cc1)S(C)(=O)=O,inactive
6,COc1ccc2nccc(C(=O)O)c2c1,inactive
7,Cc1cc(C)nc(SCc2nnc(SCC(=O)Nc3ncc(C)s3)n2Cc2ccco2)n1,inactive
8,O=C(O)CS(=O)c1ccc2c3c(cccc13)C(=O)c1ccccc1-2 (stereo unspecified),inactive
9,COc1ccc(-c2nc3cnc(N(C)C)nc3n(Cc3cccs3)c2=O)cc1,inactive
10,CCC(C)(C(=O)NC1CCCC1)N(C(=O)CNC(C)=O)c1ccc(C)cc1 (stereo unspecified),inactive
11,O=C(OCC(O)C(O)COC(=O)c1ccccc1)c1ccccc1 (stereo unspecified),inactive
12,C[N+]1(CCNC(=O)/C=N/O)CCCCC1,inactive
13,CC[C@H](c1ccccc1)c1cc(C(C)(C)C)cc(C(C)(C)C)c1O,inactive
14,COC(=O)CNC(=O)c1ccc2c(c1)S(=O)(=O)c1ccccc1C2=O,inactive
15,Cc1c(S(=O)(=O)O)ccc(N=Nc2c(O)c(C(=O)O)cc3ccccc23)c1Cl,inactive
16,O=C(CN(c1ccc2c(c1)OCCO2)S(=O)(=O)c1ccccc1)Nc1ccc2c(c1)OCO2,inactive
17,COc1ccc(-n2c(SCC(=O)NCc3cccs3)nnc2-c2ccoc2C)cc1,inactive
18,c1cncc(CNc2ccnc(-c3ccc4c(c3)OCO4)n2)c1,inactive
19,COc1ccc(OC)c(C(=O)CSc2nnc(-c3cccs3)o2)c1,inactive
20,CN(c1ccccc1)c1ccc(/C=c2\s/c(=C(/C#N)C(=O)C(C)(C)C)n(Cc3ccco3)c2=O)cc1,54 nM (active)
21,CC1Cn2c(nnc2-c2cccs2)S1 (stereo unspecified),inactive
22,CSc1ncccc1C(=O)OCC(=O)N1CCOCC1,inactive
23,CCc1cccc(C)c1NC(=O)CSc1nnc(-c2ccco2)n1N,inactive

row,SMILES,max dye-equivalent concentration
1,CC(C)C(NC(=O)c1cccc(S(=O)(=O)N2CCOCC2)c1)C(=O)NCCc1ccccn1 (stereo unspecified),inactive
2,CS(=O)(=O)Nc1cccc(-c2cncnc2Nc2ccccc2)c1,inactive
3,COc1c(F)c(F)c(-c2csc(N)n2)c(F)c1F,inactive
4,O=C(Nc1ccccc1F)c1cc(S(=O)(=O)N2CCCCC2)cs1,inactive
5,O=c1c(-c2ccc(F)cc2)nc2cnc(N3CCNCC3)nc2n1Cc1cccs1,inactive
6,O=C(c1cnccn1)N1CCC[C@@]2(CCN(Cc3ccncc3)C2)C1,inactive
7,Cn1cc(-c2nc3cnc(N4CCNCC4)nc3n(CCc3ccccc3)c2=O)c2ccccc21,inactive
8,Cc1nc2cnc(N3CCN(C)CC3)nc2n(CCC#N)c1=O,inactive
9,CS(=O)(=O)N(CC(=O)NCc1ccco1)c1ccc2c(c1)OCO2,inactive
10,Cc1cnc(CNc2cc(-c3c(C)noc3C)ncn2)cn1,inactive
11,CO[C@@H]1/C=C\O[C@]2(C)Oc3c(C)c(O)c4c(O)c(c(CN(C)C)c(O)c4c3C2=O)NC(=O)/C(C)=C\C=C[C@@H](C)[C@@H](O)[C@H](C)[C@@H](O)[C@H](C)[C@H](OC(C)=O)[C@@H]1C,inactive
12,O=c1[nH][nH]c(=O)c2cc(N3CCCC3)ccc12,inactive
13,CSc1ccc(-c2c(C#N)c(N)nc3c2c(C)nn3-c2ccccc2)cc1,inactive
14,COc1ccc(N2CCN(Cc3cc(=O)oc4ccc5ccccc5c34)CC2)cc1,inactive
15,O=C(O)CCC(=O)N(Cc1ccco1)c1nc(-c2ccccc2)cs1,inactive
16,COCCn1c(=O)c(-c2cc(F)cc(F)c2)nc2cncnc21,inactive
17,COc1ccc(OC)c(CN2C(=O)CCC2(C)C(=O)NC2CCCCCC2)c1 (stereo unspecified),inactive
18,O=C(Nc1ccc2c(c1)OCCO2)C1CCCN(c2ncccn2)C1 (stereo unspecified),inactive
19,Nc1nonc1-c1nc2ccccc2n1CCC(=O)O,inactive
20,CCCCCNC(=O)Cc1ccc(OC)cc1,inactive
21,CCNc1ncc2nc(CCc3ccccc3)c(=O)n(-c3ccc(OC)cc3)c2n1,inactive
22,CC1(C)S[C@@H]2[C@@H](NC(=O)[C@@H](N)c3ccccc3)C(=O)N2[C@H]1C(=O)O,inactive
23,CCOC(=O)C1CCN(C(=O)Cn2cc(C#N)c3ccccc32)CC1,inactive

row,SMILES,max dye-equivalent concentration
1,CC(C)c1nc(N2CCOCC2)c(C#N)c2c1COC(C)(C)C2,inactive
2,O=C1NC(=O)[C@@](Cc2ccccc2)(c2cccnc2)N1,inactive
3,CCOc1ccc(CCNC(=O)C2CCN(c3ccc(N4CCOCC4)nn3)CC2)cc1OCC,inactive
4,CCOCCOC(=O)C1=C(C)N(C)C(=O)NC1c1ccccc1F (stereo unspecified),inactive
5,N#CCCn1c(=O)c(-c2cc(F)cc(F)c2)nc2cnc(Oc3ccccc3)nc21,inactive
6,CC[C@]1(C)CC(=O)NC1=O,inactive
7,CCOc1ccc(C2C(C(=O)O)c3ccccc3C(=O)N2CCN2CCOCC2)cc1 (stereo unspecified),inactive
8,COc1ccc(N2CCN(C(=O)CSc3nnc4ncccn34)CC2)cc1,inactive
9,COc1ccc(C)cc1NC(=O)CSc1nc(SC)ns1,inactive
10,Cn1c(-c2ccc(C(=O)c3ccccc3)s2)nc2ccccc21,inactive
11,CCOC(=O)CSc1nc2sc3c(c2c(=O)[nH]1)CC(C)(C)OC3,inactive
12,O=C(NCCCCO)C(F)(F)C(F)(F)C(F)(F)C(=O)NCCCCO,inactive
13,CCCCCC(=O)Nc1ccc2oc(-c3ccncc3)nc2c1,inactive
14,Cn1c(=O)c(-c2ccccc2)nc2cnc(N3CCNCC3)nc21,inactive
15,COc1ccc(C(C)=O)cc1COC(=O)Cn1cnc2ccccc2c1=O,inactive
16,CCC(c1nnnn1C1CCCC1)N1CCN(C(=O)c2ccco2)CC1 (stereo unspecified),inactive
17,COCCn1c(=O)c(CCc2ccccc2)nc2cncnc21,inactive
18,CC(C)(C)c1ccc(C(=O)NCCC(=O)NCc2ccco2)cc1,inactive
19,CC(C)OC(=O)C(C#N)c1nc2ccccc2nc1N1CCN(Cc2ccc3c(c2)OCO3)CC1 (stereo unspecified),inactive
20,Cc1nn2c3ccccc3nc2n(C)c1=O,inactive
21,O=C1CSC(c2cccc(F)c2)N1c1ccccc1F (stereo unspecified),inactive
22,Oc1ccc2ccccc2c1C=NCc1c(O)ccc2ccccc12,inactive
23,Cc1cc(C)n(-c2ccc(Cl)c(C(=O)O)n2)n1,inactive

row,SMILES,max dye-equivalent concentration
1,COc1ccc(C(=O)n2nc(-c3ccc(C)cc3)nc2N)cc1OC,inactive
2,COc1ccc2oc(=O)c(C(=O)N3CCN(c4ccccc4F)CC3)cc2c1,inactive
3,Cc1c(C)c2c(c(C)c1O)CC[C@@](C)(CN1CCN(c3cc(N4CCCC4)nc(N4CCCC4)n3)CC1)O2,inactive
4,O=C(CN1CCN(c2ccccn2)CC1)NCc1cccs1,inactive
5,COc1ncc2nc(-c3ccc(Cl)cc3)c(=O)n(C)c2n1,inactive
6,CCOc1ccccc1/C=c1\sc2nc(-c3ccco3)nn2c1=O,inactive
7,CC(NCCO)C(=O)C12CC3CC(CC(C3)C1)C2 (stereo unspecified),inactive
8,CCOC(=O)CCc1c(C)c(C#N)c2[nH]c3ccccc3n2c1=O,inactive
9,COc1ccc2[nH]c(=O)c(CN(CC3CCCO3)C(=O)Nc3ccccc3)cc2c1 (stereo unspecified),inactive
10,CCc1c(C)sc(NC(=O)c2ccc(Br)o2)c1C(=O)OC,inactive
11,Cc1nc2cnc(Nc3ccccc3)nc2n(Cc2ccc(F)cc2)c1=O,inactive
12,O=C(O)[C@@H](S)[C@H](S)C(=O)O,inactive
13,CC(C)NC(=O)N1CC[C@@]2(CCCN(C(=O)c3ccco3)C2)C1,inactive
14,CN1CCN(S(=O)(=O)c2ccc(NC(=O)C3CCCO3)cc2)CC1 (stereo unspecified),inactive
15,COCCn1c(=O)c(-c2cccs2)nc2cncnc21,inactive
16,O=c1c(-c2ccc(F)cc2)nc2cnc(N3CCOCC3)nc2n1-c1ccccc1,inactive
17,c1ccc(-c2oc3ncnc(N4CCOCC4)c3c2-c2ccccc2)cc1,inactive
18,C=C(C)CSc1nc(N)c2c3c(sc2n1)CCC3,inactive
19,N#Cc1cccc(-c2nc3cnc(N4CCNCC4)nc3n(C3CC3)c2=O)c1,inactive
20,O=C(NCc1ccccn1)c1cc2ccccc2oc1=O,inactive
21,Cc1nn(-c2ccccc2)c(CC(C)(C)C(=O)O)c1C(=O)O,inactive
22,CCCC(=O)N1c2ccc(-c3csc(N)n3)cc2CC1C (stereo unspecified),inactive
23,CCNc1ncc2ncc(=O)n(CCc3ccccc3)c2n1,inactive

row,SMILES,max dye-equivalent concentration
1,Cc1cc(N2CCCC2)n2nc(C)c(-c3ccccc3)c2n1,inactive
2,Cc1ccc2nc(-c3ccc(SCC(=O)Nc4cc(C)on4)nc3)[nH]c2c1,inactive
3,COC(=O)[C@@H]1[C@H]2C[C@H]3c4[nH]c5cc(OC)ccc5c4CCN3C[C@@H]2C[C@@H](OC(=O)c2cc(OC)c(OC)c(OC)c2)[C@@H]1OC,inactive
4,COCCn1c(=O)c(-c2ccc(OC)cc2)nc2cnc(Oc3cccc(Cl)c3)nc21,inactive
5,CC(C)[C@H](NC(=O)Nc1ccc(S(N)(=O)=O)cc1)C(=O)O,inactive
6,COc1ccc(C(=O)N(CCN2CCOCC2)CC(=O)NC2CCCC2)cc1OC,inactive
7,COCCNC(=O)C(c1ccc(C)o1)N(Cc1cccs1)C(=O)c1snc(C(N)=O)c1N (stereo unspecified),inactive
8,COC(=O)c1ccccc1NC(=O)CSc1ccccn1,inactive
9,O=c1c(CCc2ccccc2)nc2cnc(N3CCNCC3)nc2n1Cc1cccs1,inactive
10,Cc1cc(C)c(C#N)c(SCc2ccccc2C(=O)O)n1,inactive
11,Fc1cnc(N2CCOCC2)nc1NCc1ccccc1,inactive
12,CN(C)c1ncc2nc(-c3ccc(F)cc3)c(=O)n(Cc3ccc(F)cc3)c2n1,inactive
13,COc1cccc(Cn2c(=O)c(CCc3ccccc3)nc3cnc(N(C)C)nc32)c1,inactive
14,N#Cc1ccc(OCCN2C(=O)NC3(CCSC3)C2=O)cc1 (stereo unspecified),inactive
15,Cc1noc(C)c1-c1nc(Nc2ccccc2)c2ccccc2n1,inactive
16,Cc1oc(-c2cccc(Cl)c2)[n+]([O-])c1C,inactive
17,CC1Cc2cc(/C(O)=C3\C(=O)C(=O)N(CCN4CCOCC4)C3c3ccccc3F)ccc2O1 (stereo unspecified),inactive
18,Cn1c(=O)c(CCc2ccccc2)nc2cnc(Nc3ccccc3)nc21,inactive
19,CCOC(=O)c1[nH]c2ccc(C)cc2c1N=C(C)N(C)C,inactive
